# Data from PubChem BioAssay (EPA / NIEHS).
# More than one record can exist for a structure, and the calls need not agree. The source made the active and inactive calls. How the source made its calls: active means hit-call score of the fitted dose curve at least 0.9, where 1 is the maximum; inactive means score below 0.9.
# Biological target: Cellular tumor antigen p53 (Homo sapiens) (UniProt P04637)
# Assay: ATG_p53_CIS: Attagene CIS-FACTORIAL HepG2 Assay for human p53 Transcription Factor (AID 2282994)
# Settings: HepG2 p53 cis-element reporter, Attagene mRNA; actives raise or lower the signal
# Experimental: ATG_CIS is a cell-based, multiplexed-readout assay that uses HepG2, a human liver cell line, with measurements taken at 24 hours after chemical dosing in a 24-well plate.ATG_p53_CIS is one of 52 assay component(s) measured or calculated from the ATG_CIS assay. It is designed to make measurements of mRNA induction, a form of inducible reporter, as detected with fluorescence intensity signals by Reverse transcription polymerase chain reaction (RT-PCR) and Capillary electrophoresis technology.Data from the assay component ATG_p53_CIS was analyzed into 1 assay endpoint. This assay endpoint, ATG_p53_CIS, was analyzed with bidirectional fitting relative to DMSO as the negative control and baseline of activity. Using a type of inducible reporter, measures of mRNA for gain or loss-of-signal activity can be used to understand the reporter gene at the transcription factor-level as they relate to the gene TP53. Furthermore, this assay endpoint can be referred to as a primary readout, because this assay has produced multiple assay endpoints where this one serves a reporter gene function. To generalize the intended target to other relatable targets, this assay endpoint is annotated to the dna binding intended target family, where the subfamily is tumor suppressor.
# Human liver HepG2 cells are transiently transfected with multiple reporter transcription units (MRTUs) in 6-well plates using FuGene 6 reagent (Roche; 3 ml FuGene/1 mg DNA). The MRTU constructs are regulated by a cis-regulating element (promoter). […] A major difference between the CIS and TRANS system is that in CIS activities of endogenous TFs are measured, whereas the TRANS assay evaluates changes in activities of exogenous, chimeric NR-Gal4 proteins. […] At the end of 24 hour incubation, total RNA was isolated using TriZol reagent (Invitrogen). The isolated RNA is then reverse-transcribed using oligo(dT) primer and Mo-MLV reverse transcriptase (Invitrogen) with DNAse I (Ambion) treatment for 30 min. The one-tenth of the produced cDNA was amplified by PCR using Taq DNA polymerase (Invitrogen) and two reporter sequence-specific primers. The PCR products were fluorescently labeled by primer extension with 6-arboxyfluorescein (6-FAM) 5'-labeled reporter sequence-specific primer (2 min at 95 C, 20 s at 68 C and 10 min at 72 C) and these products were digested with 5U of HpaI (New England Biolabs) for 2h at 37 C. The fragments were purified using Qiaquick PCR columns (Qiagen), analyzed on an ABI 3130xL genetic analyzer (Applied Biosystems) with peak positions identified by using a set of X-rhodamine (ROX)-labeled MapMarker1000 molecular weight standards (BioVentures). The raw capillary electrophoresis data was processed using Attagraph software (Attagene).
# Chain of Cellular tumor antigen p53 (Homo sapiens) (P04637 whole entry, looked up): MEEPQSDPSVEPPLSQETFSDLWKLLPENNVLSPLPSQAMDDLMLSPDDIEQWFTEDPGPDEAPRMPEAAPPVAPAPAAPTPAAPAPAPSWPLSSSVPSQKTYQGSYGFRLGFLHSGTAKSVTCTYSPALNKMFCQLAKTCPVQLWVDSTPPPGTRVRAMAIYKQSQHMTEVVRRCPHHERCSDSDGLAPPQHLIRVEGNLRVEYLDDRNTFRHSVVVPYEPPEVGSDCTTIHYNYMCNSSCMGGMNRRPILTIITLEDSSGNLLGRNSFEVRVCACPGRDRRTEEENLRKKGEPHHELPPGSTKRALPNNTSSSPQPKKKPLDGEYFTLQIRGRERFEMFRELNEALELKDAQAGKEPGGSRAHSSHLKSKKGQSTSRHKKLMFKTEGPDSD
Compound,outcome,AC50
CCCCN(CC)C(=O)SCCC,inactive,–
CC(C)Nc1ccc(Nc2ccccc2)cc1,inactive,–
CCCCc1ccc(O)cc1,inactive,–
CC(C)CBr,inactive,–
Nc1ccc([N+](=O)[O-])cc1Cl,inactive,–
c1nc[nH]n1,inactive,–
OCC1CO1 (stereo not given),inactive,–
CC(=O)CCc1ccc2c(c1)OCO2,inactive,–
O=C(O)C1C(C(=O)O)C2(Cl)C(Cl)=C(Cl)C1(Cl)C2(Cl)Cl (stereo not given),inactive,–
CC(=O)c1ccc(-c2ccccc2)cc1,inactive,–
COP(N)(=S)OC,inactive,–
c1ccc2c(c1)sc1ccccc12,inactive,–
CCOC(=O)c1ccccc1C(=O)OCC,inactive,–
FC(F)(F)C(F)(C(F)(F)F)C(F)(F)C(F)(F)CC1CO1 (stereo not given),inactive,–
ClC(Cl)(Cl)c1ccccc1,inactive,–
CC(Cc1ccc(OCC(=O)O)cc1)NCC(O)c1csc(C(F)(F)F)n1 (stereo not given),inactive,–
OCC(F)(F)OC(F)(F)C(F)(F)OC(F)(F)C(F)(F)OC(F)(F)F,inactive,76.8 µM (active)
Cc1cc(C)c(C(=O)P(=O)(c2ccccc2)c2ccccc2)c(C)c1,inactive,–
N#C/C=C/c1ccccc1,inactive,–
Cc1c([N+](=O)[O-])cc2c(c1[N+](=O)[O-])C(C)(C)CC2(C)C,inactive,–

Compound,outcome,AC50
O=[N+]([O-])c1ccccc1,inactive,–
CC(O)C(F)(F)C(F)(F)F (stereo not given),inactive,–
O=C(O)C(F)(OC(F)(F)C(F)(F)C(F)(F)F)C(F)(F)F (stereo not given),inactive,–
[N-]=[N+]=[N-],inactive,–
CCCCOCCOP(=O)(OCCOCCCC)OCCOCCCC,inactive,–
NC(=O)C(F)(F)C(F)(F)F,inactive,–
O=NN1CCCC1,inactive,–
CCOP(=S)(S)OCC,inactive,–
COP(=O)(O)OC,inactive,–
CC(C)(C)OOC(C)(C)C,inactive,–
NNC(N)=S,inactive,–
O=C(O)C(F)(F)OC(F)(F)C(F)(F)OC(F)(F)F,inactive,–
N#Cc1c(-c2ccc(Cl)cc2)[nH]c(C(F)(F)F)c1Br,inactive,–
CCCCC(CC)COC(=O)c1c(Br)c(Br)c(Br)c(Br)c1C(=O)OCC(CC)CCCC (stereo not given),inactive,–
ClC1=C(Cl)C2(Cl)C3C(Cl)C(Cl)CC3C1(Cl)C2(Cl)Cl (stereo not given),inactive,–
COC(N)=O,inactive,–
Cc1ccc(O)cc1C,inactive,–
CC1(C)CN=C(NN=C(/C=C/c2ccc(C(F)(F)F)cc2)/C=C/c2ccc(C(F)(F)F)cc2)NC1,inactive,–
O=c1[nH]c2ccccc2c(=O)o1,inactive,–
